Records with an inconclusive call do not appear. A call without a number means that no potency is given here. Active and inactive are the calls of the source. Calls come from the whole dose curve; as a rule, active = well fitted cell-killing curve with a large enough effect; inconclusive = small, poorly fitted or top-dose-only effect, or effect the other way; inactive = flat fitted curve, though single readings scatter.

For this assay, the system named is Tov112D. Description: Primary qHTS to identify gynecologic anti-cancer compounds using libraries of approved drugs and bioactive compounds (AID 1345084). Note: nearly all actives have a fitted effect of over 55% in size. The note with it: Gynecologic cancer cell panel viability, ATPlite luminescence, 48 h; series mostly up to 57.5 µM. In short, it runs like this:
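ATP-based viability (ATPlite), 1,000 cells/well, 16 h pre-incubation, 48 h compound at 37 C, 5% CO2, 15 min RT before read.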
With `CC(C)=C[C@@H]1[C@@H](C(=O)OCc2coc(Cc3ccccc3)c2)C1(C)C`, the Potency result is “inactive”.

As for `CCN(CC)C(C)C(=O)c1ccccc1` (stereo not given), the Potency result is “inactive”.

For the compound `Nc1ccc(Cl)cc1C(=O)c1ccccc1F`, the Potency entry is “inactive”.

With `COc1ccc(C(=O)N2CCCC2=O)cc1`, the Potency entry is “inactive”.

As for `CC(C)C(Br)C(=O)NC(N)=O` (stereo not given), the Potency entry was “inactive”.

With `C#C[C@]1(O)CC[C@H]2[C@@H]3CCC4=CC(=O)CCC4=C3C=C[C@@]21CC`, the Potency entry is “inactive”.

Consider `CC(CC(C(N)=O)(c1ccccc1)c1ccccc1)N(C)C` (stereo not given), for which the Potency entry is “inactive”.

Regarding `C#C[C@]1(O)C=C[C@H]2[C@@H]3CCC4=CC(=O)CC[C@@H]4[C@H]3CC[C@@]21CC`, the Potency entry was “inactive”.

Consider `C[C@@H]1CC[C@H]2[C@@H](C)C(=O)O[C@@H]3O[C@@]4(C)CC[C@@H]1[C@]32OO4`, for which the Potency result was “inactive”.

Turning to `CNC(C)Cc1ccccc1OC` (stereo not given), the Potency result is “inactive”.

Turning to `CC(Cc1ccccc1)NCc1ccccc1Cl` (stereo not given), the Potency result was “inactive”.

Consider `Nc1ccccc1C(=O)OCC(O)CO` (stereo not given), for which the Potency result was “inactive”.

Regarding `CC(C)NCC(O)c1ccc(N)c(C#N)c1` (stereo not given), the Potency result was “inactive”.

As to `Sc1ccccc1Cl`, the Potency result is “inactive”.

On to `CCN(CC)CCOC(=O)C(C)(c1ccccc1)c1ccccc1`, for which the Potency result is “inactive”.

On to `COc1ccc2[nH]cc(CCN(C(C)C)C(C)C)c2c1`, for which the Potency result is “inactive”.

With `COc1cc(CC#N)cc(OC)c1OC`, the Potency result is “inactive”.

Turning to `O=C(CBr)Nc1ccc(Cl)cc1C(=O)c1ccccc1F`, the Potency entry was “inactive”.

For `COP(=S)(OC)Oc1ccc(S(N)(=O)=O)cc1`, the Potency result is “inactive”.

As to `C[N+](C)(C)CCOC(=O)C(O)(c1ccccc1)c1ccccc1`, the Potency entry was “inactive”.

For `ClCCCN1CCN(c2cccc(Cl)c2)CC1`, the Potency result was “inactive”.

For `CCc1ccc(C2CCNCC2)cc1`, the Potency result was “inactive”.

`CCC1(c2ccccc2)CCC(=O)NC1=O` (stereo not given): the Potency entry was “inactive”.

As to `CN(C)C(=O)Oc1cc(OC(=O)N(C)C)cc(C(O)CNC(C)(C)C)c1` (stereo not given), the Potency entry is “inactive”.

For `Oc1ccc([C@H]2CNCc3c2ccc(O)c3O)cc1O`, the Potency entry was “inactive”.

`CCOC(=O)C(c1c(O)c2ccccc2oc1=O)c1c(O)c2ccccc2oc1=O`: the Potency result was “inactive”.

Regarding `ClCc1cccc(Cl)c1`, the Potency entry is “inactive”.

For the compound `OC(c1ccccc1)(c1ccccc1)C1CCNCC1`, the Potency entry was “inactive”.

As for `CCOC(=O)C1(c2ccccc2)CCN(CCc2ccc(N)cc2)CC1`, the Potency entry is “inactive”.

On to `CCOC(=O)NC(O)C(Cl)(Cl)Cl` (stereo not given), for which the Potency result is “inactive”.

Take `C[C@H]1CNCCc2ccc(Cl)cc21`: the Potency result is “inactive”.

On to `COP(=O)(OC)OC=C(Cl)Cl`, for which the Potency result was “inactive”.

Take `CC(C)(C)OC(=O)c1ncn2c1[C@@H]1CCCN1C(=O)c1c(Br)cccc1-2`: the Potency entry was “inactive”.

Consider `NC(=O)OCCCc1ccccc1`, for which the Potency result was “inactive”.

As for `C[C@]12CC[C@H](O)CC1=CC[C@@H]1[C@@H]2CC[C@]2(C)C(=O)CC[C@@H]12`, the Potency result is “inactive”.

`OC(O)C(Cl)(Cl)Cl`: the Potency entry was “inactive”.

On to `CCCCC1C(=O)NC(=O)N(C2CCCCC2)C1=O` (stereo not given), for which the Potency entry is “inactive”.

As for `CN1C[C@@H](NS(=O)(=O)N(C)C)C[C@@H]2c3cccc4c3c(cn4C)C[C@H]21`, the Potency entry was “inactive”.

On to `CC(Cc1ccccc1)NCCCCl` (stereo not given), for which the Potency result is “inactive”.

For the compound `C[C@]12CC[C@H]3[C@@H](CCC4=CC(=O)CC[C@@H]43)[C@@H]1CC[C@@H]2O`, the Potency result is “inactive”.

(Values after PubChem BioAssay (NCATS).)
